Among all 52,000 compounds or so, about 4,300 (8.3%) were called active. Only a selection was taken, and actives are over-represented in it overall. Values without a mark were called inactive. Rule as the data show it: active = survival mostly below about 52% (no sharp cut-off); inactive = mostly above about 56%.

For this assay, the system named is DeltatarO mutant. The assay is described as follows: growth inhibition of S. aureus wild type versus tarO mutant, primary screen, teichoic acid synthesis inhibitors, RN4220, OD600 (AID 463173). The settings on record: OD600, 18 h, active compounds read low, screened at 18.75 µg/mL (by protocol).
Turning to `COc1ccc(C(=O)NCCc2sc(-c3ccc(Cl)cc3)nc2C)c(OC)c1`, the survival is 123%.

On to `Cc1cc(C)nc(SCCC(=O)N(C)C)n1`, for which the survival is 84%.

As for `CN1C(=O)/C(=C/C=C2/Sc3ccccc3N2CCO)SC1=S`, the survival is 108%.

As to `Cc1ccc(-c2onc(C)c2C)cc1S(=O)(=O)NCc1ccco1`, the survival is 87%.

`Cc1cccc(OCc2nc(CC(=O)Nc3ccc(C)cc3C)cs2)c1`: the survival is 79%.

Consider `COc1ccc(-c2noc(CN(C(=O)c3cc(OC)c(OC)cc3OC)C(C)C)n2)cc1`, for which the survival was 74%.

On to `CCN(c1ccc(Cl)cc1)S(=O)(=O)c1nnc(NC(=O)c2ccccc2C)s1`, for which the survival was 8% (active).

On to `C[N+](C)(C)CCNC(=O)c1ccc(/C=N/O)nc1`, for which the survival is 81%.

In the case of `Cc1ccc(C(=O)c2cn(Cc3cccc(C)c3)c3nc(C)ccc3c2=O)cc1`, the survival is 54%.

Consider `CC(C)c1ccc(NC(=O)CS(=O)(=O)c2cccc3nsnc23)cc1`, for which the survival was 78%.

`CCOc1ccc(-c2c(C)nn3c(C)c(C(=O)Nc4ccccc4C(=O)OC)cnc23)cc1OCC`: the survival was -4% (active).

Turning to `Cc1cccc(Nc2nc3nonc3nc2Nc2cccc(C)c2C)c1C`, the survival is 66%.

Regarding `Cc1cc(F)ccc1NC(=O)CS(=O)(=O)c1cccc2nsnc12`, the survival is 77%.

Turning to `CCOC(=O)N1CCN(C(=O)CN(c2cccc(Cl)c2C)S(=O)(=O)c2ccc(C)cc2)CC1`, the survival is 119%.

Turning to `Cc1ccc(CNC(C)c2ccccc2)s1` (stereo not given), the survival is 75%.

As for `CCCn1c(=O)c2sccc2n2c(CCCC(=O)Nc3ccc(Oc4ccccc4)cc3)nnc12`, the survival is 88%.

Take `COc1ccc(OCC2c3cc(OC)c(OC)cc3CCN2C(=O)c2c(F)cccc2F)cc1` (stereo not given): the survival is 112%.

For `CCS(=O)(=O)N1CCCC(c2nc3c(nnn3Cc3ccc(C)cc3)c(=O)[nH]2)C1` (stereo not given), the survival is 88%.

Regarding `CC1CCN(Cc2c(O)ccc3c(=O)c(-c4ccc(Cl)cc4)c(C(F)(F)F)oc23)CC1`, the survival was 60%.

Consider `Cc1ccc(S(=O)(=O)c2c(Nc3ccc(C)c(C)c3)sc(C(=O)c3ccc4c(c3)OCO4)c2N)cc1`, for which the survival is 125%.

As for `CCc1nc2ccc(C(=O)NCCc3ccc(SC)cc3)cc2nc1CC`, the survival is 76%.

Turning to `Cn1nc(C(=O)NCc2ccc(Cl)cc2)c2c1-c1ccccc1SC2`, the survival is 78%.

On to `COc1cc2c(cc1NC(=O)COc1cc(C)cc(C)c1)oc1ccccc12`, for which the survival was 59%.

Take `CCCCNc1nc(Oc2ccc(OCCC)nn2)nc(N(C)C)n1`: the survival was 84%.

For the molecule `CCN(CC)S(=O)(=O)c1ccc2c(c1)N(CC(=O)NCCCN1CCN(c3ccccc3F)CC1)C(=O)CO2`, the survival was 77%.

Take `CCN1CCN(Cc2c(O)ccc3c(=O)c(Oc4ccccc4Cl)c(C(F)(F)F)oc23)CC1`: the survival was 90%.

In the case of `O=C1c2ccccc2C(=O)C1(O)N1CCOCC1`, the survival was 85%.

As to `O=C1COc2cc(S(=O)(=O)CCC(=O)N3CCN(c4cccc(Cl)c4)CC3)c(Cl)cc2N1`, the survival is 66%.

For the molecule `Cc1cccc(CNC(=O)C2CCN(c3nnc(-n4c(C)ccc4C)s3)CC2)c1`, the survival was 95%.

Regarding `CCOc1ccc(-n2c(=O)c3c(C)c(C)sc3n(CC(=O)C(C)(C)C)c2=O)cc1`, the survival is 121%.

Regarding `CCc1ccccc1NC(=O)Cn1nnc(C(=O)NCc2ccccc2Cl)c1N`, the survival was 20% (active).

For `COc1ccc(CCNC(=O)CN(c2ccccc2OC)S(=O)(=O)c2ccc(C)cc2)cc1`, the survival was 71%.

On to `COc1ccc(-c2nc(CSCC(=O)N3CCN(c4cc(Cl)ccc4C)CC3)c(C)o2)cc1`, for which the survival was -4% (active).

In the case of `CCOC(=O)CN1C(C(=O)c2ccccc2)=C(OC(=O)c2ccccc2)c2ccccc2S1(=O)=O`, the survival was 56%.

As to `CCOc1ccc2c(c1)NC(c1cccs1)=NC(c1ccc(F)cc1)=N2`, the survival was 50%.

As to `COc1ccc([N+](=O)[O-])cc1NC(c1nnc(-c2ccccc2)o1)c1ccccc1F` (stereo not given), the survival is 83%.

Take `O=C(Nc1sc2c(c1C(=O)NCc1ccco1)CCCC2)c1cc(=O)c2ccccc2o1`: the survival was 43% (active).

In the case of `O=C1CC(C(=O)NCc2ccccc2)N=C(N2CCCCC2)N1` (stereo not given), the survival is 97%.

Turning to `CC(C)(C)C1CCc2c(sc(NC(=O)c3noc4c3CCCC4)c2C#N)C1` (stereo not given), the survival was 53%.

Turning to `O=C(COc1ccc(Cl)cc1Cl)Nc1ccc(C(=O)OC2CCCCC2)cc1`, the survival is 57%.

For the molecule `CC(=O)c1ccc(NC(=O)c2nc(-c3ccccc3)n(-c3ccc(C)cc3)n2)cc1`, the survival is 60%.

On to `COc1ccccc1/C=C/c1nc(C#N)c(NCc2ccccc2)o1`, for which the survival is 83%.

For `Cc1ccc(CNC(=O)C(NS(=O)(=O)c2cccs2)C(C)C)cc1` (stereo not given), the survival is 61%.

On to `CC(Nc1ccc(-c2nc(-c3ccccn3)no2)cc1[N+](=O)[O-])c1ccccc1` (stereo not given), for which the survival was 19% (active).

For `COc1ccc(C2C(C(=O)Nc3ccc(C)cc3C)=C(C)Nc3nc(SCc4cccc(C)c4)nn32)c(OC)c1` (stereo not given), the survival was 164%.

In the case of `COc1ccc(OC)c(CNC(=O)c2ccc(-c3nc(CSc4ccccc4)c(C)o3)cc2)c1`, the survival is 120%.

For `Cc1ccc(NC(=O)C2Cc3ccccc3N2C(=O)c2ccccc2)cc1Cl` (stereo not given), the survival is 78%.

As to `Cc1ccc(OCC(=O)Nc2nnc(S(=O)(=O)N3CCc4ccccc43)s2)cc1`, the survival is 13% (active).

On to `CC(C)c1ccc2occ(CC(=O)N(Cc3ccc(F)cc3)C3CCS(=O)(=O)C3)c2c1` (stereo not given), for which the survival is 61%.

In the case of `COc1cccc(CNC(=O)c2ccc3c(c2)N(Cc2ccc(F)cc2Cl)C(=O)c2ccccc2S3)c1`, the survival was 25% (active).

Take `Cc1ccccc1C(=O)N1CCN(CCc2ccccn2)CC1`: the survival is 49%.

Take `CCC1CN(S(=O)(=O)c2cc(-c3cc(C)no3)ccc2C)c2cc(C)ccc2O1` (stereo not given): the survival was 52% (active).

As for `CC(C(=O)c1ccccc1)n1cnc2ccccc2c1=O` (stereo not given), the survival is 104%.

With `COc1cccc(NC(=O)C(Cc2ccccc2)N2Cc3ccccc3C2=O)c1` (stereo not given), the survival is 66%.

With `Cc1ccc(Cl)cc1NC(=O)Cn1c(=O)oc2cc(S(=O)(=O)N3CCCC3)ccc21`, the survival was 81%.

Regarding `COc1ccc(N2CC(NC(=O)c3ccc(OC(C)C)cc3)CC2=O)cc1` (stereo not given), the survival was 0% (active).

With `CN1C(C(=O)Nc2cccc(O)c2)=CC(c2ccco2)=NS1(=O)=O`, the survival was 88%.

On to `Cc1cc(C(C)(C)C)oc1C(=O)N(CC(=O)NC1CCCC1)c1ccc(F)cc1`, for which the survival is 77%.

For `O=S1(=O)c2ccccc2-c2cc(Br)ccc21`, the survival was 79%.

Regarding `O=C(NC1CCCCC1)C(c1ccc(O)c(O)c1)N(C(=O)Cn1nnc2ccccc21)C1CCCCC1` (stereo not given), the survival was 99%.

In the case of `Cc1cc(NC(=O)COc2ccccc2)cc(-c2nc3ccccc3o2)c1O`, the survival is 94%.

As to `COc1ccc(Cn2c(C(=O)O)c(CNC3CCC(C)CC3)c3ccc(C)cc32)cc1` (stereo not given), the survival is 115%.

For the molecule `CN(C(=O)c1cc2c(Cl)nc3ccccc3c2s1)c1cccc(C(F)(F)F)c1`, the survival is 72%.

Take `CCOC(=O)CSc1nnc(COc2cccc(C)c2)o1`: the survival is 42% (active).

Turning to `Cc1nc2nc(NCc3ccc(Br)cc3)[nH]n2c(=O)c1Cc1ccccc1`, the survival is 39% (active).

`CCN(CC)c1ccc(NC(=O)Cn2ncc3c(C)n(Cc4ccccc4F)c(C)c3c2=O)c(C)c1`: the survival was 79%.

Consider `O=C(NCc1ccc(Cl)cc1)c1cc2ccc3cccnc3c2[nH]1`, for which the survival was 58%.

With `COc1cccc(CC(=O)Nc2ccc(-c3nc4ccccc4s3)cc2Cl)c1`, the survival was 69%.

On to `CCCSc1nnc(NC(=O)Cc2coc3cc(C)ccc23)s1`, for which the survival was 85%.

Turning to `COc1ccc(-c2cc(C(F)(F)F)nc(SCC(=O)N3CCCCC3C)n2)cc1OC` (stereo not given), the survival is 52%.

Consider `CCOC(=O)C1CCN(c2nc3c(S(=O)(=O)c4ccc(Br)cc4)nnn3c3ccsc23)CC1`, for which the survival is 76%.

For `Cn1cnc(S(=O)(=O)N2CCCC(C(=O)NCc3ccc(F)cc3)C2)c1` (stereo not given), the survival was 55%.

As to `CCOc1cccc(C(=O)N(Cc2ccc(C(C)C)cc2)C2CCS(=O)(=O)C2)c1` (stereo not given), the survival is 40% (active).

Take `CCOc1ccc(CNC(=O)CCC(=O)N2CC(C)Sc3ccccc32)cc1` (stereo not given): the survival was 56%.

As to `CCOc1ccc(NS(=O)(=O)c2ccc(NC(=O)N3CCCC3)cc2)cc1`, the survival is 101%.

With `Cn1c(CNc2nc(-c3ccccc3)cs2)nnc1SCC(=O)OC1CCCCC1`, the survival was 73%.

As to `CC1CN(C(=O)CCC(=O)NCc2cccc(Cl)c2)c2ccccc2S1` (stereo not given), the survival was 100%.

Consider `CCCN1C(=O)C2(c3ccccc31)c1c(oc3ccc(C)cc3c1=O)C(=O)N2CCOC` (stereo not given), for which the survival was 60%.

For the molecule `CCN(CC)S(=O)(=O)c1ccc2nc(NC(=O)c3ccccc3OC)sc2c1`, the survival was 89%.

Regarding `CCCCOc1ccc(Cn2c(=O)oc3ccc(C)cc32)cc1`, the survival is 40% (active).

`O=C(Nc1nc2n(n1)C(c1ccc(F)cc1)C=C(c1ccccc1)N2)c1ccco1` (stereo not given): the survival was 41% (active).

On to `CCOC(=O)c1cccc(NC(=O)c2cc(S(=O)(=O)N3CCCCCC3)cn2C)c1`, for which the survival was 74%.

For `Cc1ccc(-n2nc3ccc(NC(=O)Cc4ccc(Cl)cc4)cc3n2)cc1`, the survival was 79%.

As for `O=C(c1cccc(C(F)(F)F)c1)C1CCN(C(=O)N2CCOCC2)CC1`, the survival was 103%.

On to `Cc1ccc(Cn2c(Cc3ccccc3)nc3ccccc32)cc1`, for which the survival is -1% (active).

Consider `CCCC1(C(=O)OCC)NC(c2ccccc2F)C2C(=O)N(c3ccccc3)C(=O)C21` (stereo not given), for which the survival was 88%.

As for `Cc1ccc(C(=O)Oc2c(S(=O)(=O)c3ccccc3)c(C)nn2-c2ccccc2)cc1`, the survival was 90%.

Take `CNC(=O)C1CCC(Cn2c(=O)c3sccc3n(CC(=O)Nc3cc(F)ccc3F)c2=O)CC1` (stereo not given): the survival was 79%.

Take `COc1ccc(OCC(=O)Nc2nnc(S(=O)(=O)N3CCCCCC3)s2)cc1`: the survival was 76%.

`CC(C)C(=O)Nc1cccc(C(=O)Nc2nncs2)c1`: the survival is 87%.

For the molecule `O=C(CN1C(=O)c2cccc3cccc1c23)N1CCCC1`, the survival was 85%.

As to `COc1cc(C2CC(=O)c3c([nH]c(C(=O)OCC4CCCCC4)c3C)C2)cc(OC)c1OC` (stereo not given), the survival was 82%.

For the molecule `Cc1ccc(CNC(=O)CSc2ncc(S(=O)(=O)c3ccc(Br)cc3)c(=O)[nH]2)cc1`, the survival was 125%.

For `O=C(Nc1cc(-c2nc3cc(Cl)ccc3o2)ccc1Cl)c1cccc2ccccc12`, the survival was 44% (active).

On to `Cc1cc(C)c(S(=O)(=O)NCc2csc(-c3ccccc3)n2)c(C)c1`, for which the survival was 34% (active).

These data come from PubChem BioAssay AID463173 (ICCB-Longwood Screening Facility, Harvard Medical School, 2010).
